Measurements: PubChem BioAssay (Tox21)
Several values for one entry are separate records, joined by “and”; a condition that tells them apart may be missing. Equal values may be shown once. Records with an inconclusive call do not appear. Activity calls are given as the source filed them. Unless noted, calls come from the whole dose curve; as a rule, active = well fitted curve in the direction sought with a large enough effect in the repeat runs; inconclusive = weak or mixed curves; inactive = no such curve, though single readings can be large; an effect the other way counts as inactive or inconclusive.

Legend:
[1] = qHTS assay to identify small molecule antagonists of the thyroid receptor (TR) signaling pathway (AID 743065); details: GH3.TRE-Luc, T3-stimulated luciferase inhibition, 23.5 h; series mostly up to 70.3 µM; note: nearly all actives have a fitted effect of over 55% in size
How it was run: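 GH3.TRE-Luc rat pituitary cells (two TREs driving luciferase) were dosed with compound, then stimulated with 1 nM T3 (final) for 23.5 h at 37 C. ONE-Glo luminescence was the read-out, with CellTiter-Fluor fluorescence as the cytotoxicity counter-screen.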

[2] = system: thyroid hormone receptor (rat, GH3 cells); experiment: qHTS assay to identify small molecule agonists of the thyroid receptor (TR) signaling pathway (AID 743066; calls by dose curve); details: GH3.TRE-Luc cells, TR agonist luciferase, 24 h; series mostly up to 83.9 µM
[3] = target: Estrogen receptor (Homo sapiens) (UniProt P03372); experiment: qHTS assay to identify small molecule antagonists of the estrogen receptor alpha (ER-alpha) signaling pathway (AID 743069; active = well fitted curve in the direction sought with a large enough effect in the signal ratio in the repeat runs, not every such curve was filed as active; the % refers to the signal ratio); details: HEK293 ER-alpha-UAS-bla, beta-lactamase ratio, antagonist mode; series mostly up to 69.4 µM
How it was run: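 In this cell-based reporter format, GripTite HEK293 cells harbouring ER-alpha-UAS-bla were grown overnight with 2% charcoal-stripped FBS, dosed with DMSO-dissolved compounds, then challenged with 17beta-estradiol. After 18 hr at 37C, beta-lactamase activity was detected by FRET fluorescence.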

[4] = qHTS assay to identify small molecule antagonists of the estrogen receptor alpha (ER-alpha) signaling pathway - cell viability counter screen (AID 743074; calls by dose curve; note: nearly all actives have a fitted effect of over 45% in size); details: ERalpha-bla HEK293 viability, CellTiter-Glo luminescence, 18 h; series mostly up to 69.4 µM
[5] = target: Estrogen receptor (Homo sapiens) (UniProt P03372); experiment: qHTS assay to identify small molecule agonists of the estrogen receptor alpha (ER-alpha) signaling pathway (AID 743075; calls by dose curve); details: HEK293 ER-alpha-UAS-bla, beta-lactamase FRET ratio, 18 h; series mostly up to 70.1 µM
[6] = target: Estrogen receptor (Homo sapiens) (UniProt P03372); experiment: qHTS assay to identify small molecule agonists of the estrogen receptor alpha (ER-alpha) signaling pathway using the BG1 cell line (AID 743079); details: BG1Luc4E2 cells, ERE-luciferase agonist, 22 h; series mostly up to 70.3 µM; note: nearly all actives have a fitted effect of over 20% in size; note: potency is the fitted concentration of half-maximal effect
[7] = qHTS assay to identify small molecule antagonists of the estrogen receptor alpha (ER-alpha) signaling pathway using the BG1 cell line (AID 743080; calls by dose curve;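 note: BG1 cells stimulated with 17beta-estradiol alongside compound; nearly all actives have a fitted effect of over 25% in size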); details: BG1Luc4E2 ERE-luciferase antagonist mode, luminescence; series mostly up to 70.3 µM
How it was run: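 Quantitative HTS on the Tox21 10K library: BG1 cells with endogenous ER-alpha and ERE-luciferase reporter, 17beta-estradiol stimulation, 21.5 h compound exposure, luminescence endpoint with parallel fluorescence cytotoxicity counter-read.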

[8] = qHTS assay to identify small molecule antagonists of the estrogen receptor alpha (ER-alpha) signaling pathway using the BG1 cell line - cell viability counter screen (AID 743081); details: BG1Luc4E2 viability, CellTiter-Fluor, 22 h; series mostly up to 70.3 µM;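 note: compound given together with 17beta-estradiol as the ER stimulus; nearly all actives have a fitted effect of over 45% in size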
Aromatase (Homo sapiens) = Aromatase (Homo sapiens) (UniProt P11511); experiment: qHTS assay to identify aromatase inhibitors (AID 743083); details: MCF-7 aro ERE, testosterone-driven ERE luciferase, 24 h; series mostly up to 70.3 µM; note: nearly all actives have a fitted effect of over 55% in size
[9] = qHTS assay to identify aromatase inhibitors - cell viability counter screen (AID 743084); details: MCF-7 aro ERE viability, CellTiter-Fluor, 24 h; series mostly up to 70.3 µM;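 note: cells stimulated with testosterone during compound exposure; nearly all actives have a fitted effect of over 55% in size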

Measured: Potency

Estrogen receptor (Homo sapiens), sequence (P03372 whole entry, looked up): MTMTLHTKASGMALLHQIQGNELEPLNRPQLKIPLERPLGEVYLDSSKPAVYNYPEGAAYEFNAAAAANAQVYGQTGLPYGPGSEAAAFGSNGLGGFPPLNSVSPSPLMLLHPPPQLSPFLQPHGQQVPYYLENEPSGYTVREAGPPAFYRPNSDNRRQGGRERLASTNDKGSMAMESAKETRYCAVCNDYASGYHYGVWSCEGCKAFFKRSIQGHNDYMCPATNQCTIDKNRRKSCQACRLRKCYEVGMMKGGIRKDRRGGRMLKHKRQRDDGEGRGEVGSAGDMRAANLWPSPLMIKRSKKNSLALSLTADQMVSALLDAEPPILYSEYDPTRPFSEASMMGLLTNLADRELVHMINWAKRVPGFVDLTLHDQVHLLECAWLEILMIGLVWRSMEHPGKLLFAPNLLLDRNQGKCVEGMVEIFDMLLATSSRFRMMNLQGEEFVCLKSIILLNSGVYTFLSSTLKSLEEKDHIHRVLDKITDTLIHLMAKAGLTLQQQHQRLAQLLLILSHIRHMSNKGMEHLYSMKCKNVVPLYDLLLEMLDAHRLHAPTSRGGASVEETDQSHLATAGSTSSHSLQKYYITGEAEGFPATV
Aromatase (Homo sapiens), sequence (P11511 whole entry, looked up): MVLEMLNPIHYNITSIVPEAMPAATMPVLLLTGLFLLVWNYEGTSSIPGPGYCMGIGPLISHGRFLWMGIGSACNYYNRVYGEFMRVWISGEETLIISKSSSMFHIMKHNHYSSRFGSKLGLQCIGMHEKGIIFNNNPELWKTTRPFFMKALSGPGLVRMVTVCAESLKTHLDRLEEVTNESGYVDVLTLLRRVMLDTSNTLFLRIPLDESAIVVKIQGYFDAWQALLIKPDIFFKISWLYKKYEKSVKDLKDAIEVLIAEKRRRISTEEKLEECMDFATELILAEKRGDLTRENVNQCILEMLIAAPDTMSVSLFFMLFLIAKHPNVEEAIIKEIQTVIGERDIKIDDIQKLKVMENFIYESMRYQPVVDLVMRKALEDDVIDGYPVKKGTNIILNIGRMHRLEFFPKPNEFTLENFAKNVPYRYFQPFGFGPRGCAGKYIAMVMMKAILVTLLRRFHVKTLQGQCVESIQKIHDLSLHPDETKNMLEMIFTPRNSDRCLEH

CC(=O)NC(=O)c1ccccc1O
inactive: all assays above

CN1CC(=O)N/C1=N/C(=O)Nc1cccc(Cl)c1
active: [6] 29.8 µM and 5.31 µM
not listed: [7]
inactive: all other assays above

CC(C)(C)c1ccc(-c2ccc(C(C)(C)C)cc2)cc1
not listed: [7]
inactive: all other assays above

CC(=O)c1ccccc1[N+](=O)[O-]
not listed: [7]
inactive: all other assays above

CCOC(=O)COC(=O)c1ccccc1C(=O)OCC
inactive: all assays above

CCCCOCCOC(=O)COc1cc(Cl)c(Cl)cc1Cl
inactive: all assays above

C1CCC2(CCCCO2)OC1
not listed: [7]
inactive: all other assays above

CCCCCCCCCCCCCCCCCCO
inactive: all assays above

O=C(O)c1cn(C2CC2)c2cc(N3CCNCC3)c(F)cc2c1=O
not listed: Aromatase (Homo sapiens)
inactive: all other assays above

CN(C)CCN(C)CCN(C)C
not listed: [7]
inactive: all other assays above

COc1cc(C(=O)OC(COCCC(C)C)CN2CCOCC2)cc(OC)c1OC (centres undefined)
not listed: [3] | [8]
inactive: all other assays above

CCC(C(=O)NC(=O)NC(C)=O)c1ccccc1 (centres undefined)
not listed: [7] | [8]
inactive: all other assays above

CN(C)CCCN(C)CCCN(C)C
not listed: [6]
inactive: all other assays above

CCOC(=O)OC(C)OC1=C(C(=O)Nc2ccccn2)N(C)S(=O)(=O)c2ccccc21 (centres undefined)
not listed: [4] | [6]
inactive: all other assays above

CC(CC=O)CC(C)(C)C (centres undefined)
not listed: [4]
inactive: all other assays above

CC(C)=CCC/C(C)=C/C#N
not listed: [7]
inactive: all other assays above

Cc1ccc(C(=O)Nc2ccc(S(=O)(=O)O)c3cc(S(=O)(=O)O)cc(S(=O)(=O)O)c23)cc1NC(=O)c1cccc(NC(=O)Nc2cccc(C(=O)Nc3cc(C(=O)Nc4ccc(S(=O)(=O)O)c5cc(S(=O)(=O)O)cc(S(=O)(=O)O)c45)ccc3C)c2)c1
not listed: [4]
inactive: all other assays above
